Assay [1] can be described thus: qHTS drug screen for cell cycle checkpoint inhibitors in PARPi-resistant BRCA-mutant ovarian cancer cell lines. (AID 1963452; calls by dose curve). The following applies: PEO1/OlaR viability, CellTiter-Glo luminescence, 96 h, stronger effect = lower value. A digest of the protocol: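 PEO1, PEO4 and PEO1/OlaR ovarian cancer cells, 600 per well, exposed 96 h at 37C to a dilution series. Viability read by CellTiter-Glo luminescence, normalized to DMSO and empty wells; activity summarized as Z-AUC.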
A general note: Quantitative high-throughput screening tests each substance at several concentrations.

Assay [2] can be described thus: qHTS profiling for inhibitors of Plasmodium falciparum proliferation (AID 504749). Further: potency means the concentration at half of the fitted maximal effect.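 On activity, negative = inhibition: 0% = DMSO vehicle and full inhibition = artemisinin control.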 On all read-outs here: nearly all actives have a fitted effect of over 60% in size. Particulars: P. falciparum in erythrocytes, SYBR Green DNA, 72 h; for activity, negative = inhibition: at 28.7 µM (top of the series). The procedure, abridged:
(§1)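 SYBR Green fluorescence of parasite DNA, read after lysis and overnight dark incubation, measured growth over 72 h in erythrocyte culture at 0.3% parasitemia and 2.5% hematocrit. Data normalised to DMSO and 0.29 uM artemisinin, with plate-drift correction.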

The test system of assay [3] is 3D7. The assay is described as above. The following applies: P. falciparum in erythrocytes, SYBR Green DNA, 72 h; series mostly up to 28.7 µM. A digest of the protocol: as §1
Assay [4] has as its system 7G8. Described as above. The following applies: P. falciparum in erythrocytes, SYBR Green DNA, 72 h; series mostly up to 28.7 µM. A digest of the protocol:
as §1

The test system of assay [5] is AA1029. The assay is described as above. Particulars: P. falciparum in erythrocytes, SYBR Green DNA, 72 h; series mostly up to 28.7 µM. A digest of the protocol: as §1
Assay [6] has as its system AS120. Described as above. Particulars: P. falciparum in erythrocytes, SYBR Green DNA, 72 h; series mostly up to 28.7 µM. The procedure, abridged:
as §1

The nature of assay [7]: qHTS for identification of novel therapeutic agents for treatment of microphthalmiaassociated transcription factor (MiT) renal cell carcinoma (RCC) (AID 1963991). Particulars: CellTiter-Glo, 48 h, stronger effect = lower value. The procedure, abridged: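 Three TFE3-fusion RCC cell lines (UOK109, UOK124, UOK145), 500 cells/well, were exposed to the 1912-compound MIPE 4.0 library for 48 hours at 37 C. Viability was read by CellTiter-Glo luminescence, normalised to DMSO (100%) and empty wells (0%), with 11-concentration curve fits.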

The mark [8] stands for this setting: measured here: PEO1 parental Z-AUC.

This note sets out measurements from PubChem BioAssay (NCATS).

Records with an inconclusive call do not appear. Activity calls are given as the source filed them. Unless noted, the call rests on the fitted dose curve; in most records, active means well fitted inhibition curve with a large enough effect; inconclusive means small, poorly fitted or top-dose-only effect; inactive means flat fitted curve, though single readings scatter.

Take `COc1cc2c(c(OC)c1OC)-c1ccc(OC)c(=O)cc1[C@@H](NC(C)=O)CC2`: the Z-AUC in assay [1] was -0.869 (inactive); in assay [1] (setting [8]), -1.12; in assay [1] (measured here: PEO4 Z-AUC), -1.62. In addition, the activity, negative = inhibition is -2.78% (inactive) in assay [2] (parasite line A) and 6.74% (inactive) in assay [2] (parasite line B). For the same molecule, the Potency result in assay [3], in assay [4], in assay [5] and in assay [6] was “inactive” in each case.

Consider `CN(C)CCC=C1c2ccccc2C=Cc2ccccc21`, for which the results for the Z-AUC in assay [1], in assay [1] (setting [8]) and in assay [1] (measured here: PEO4 Z-AUC) were -0.345 (inactive), 0.579 and 0.349, respectively. Further, the activity, negative = inhibition in assay [2] (parasite line A) is -3.11% (inactive); in assay [2] (parasite line B), -19.2% (inactive). Moreover, in assay [3], the Potency result was “inactive”. Moreover, the Potency in assay [4] is 7.94 µM (active).

With `Nc1nnc(-c2cccc(Cl)c2Cl)c(N)n1`, the Z-AUC was -0.438 (inactive) in assay [1], 0.568 in assay [1] (setting [8]) and 0.453 in assay [1] (measured here: PEO4 Z-AUC). In addition, the values for the activity, negative = inhibition in assay [2] (parasite line A) and in assay [2] (parasite line B) were -17% (inactive) and -20% (inactive), respectively. Moreover, the Potency entry in assay [3], in assay [4], in assay [5] and in assay [6] was “inactive” in each case.

`COc1ccc2[nH]cc(CCNC(C)=O)c2c1`: the Z-AUC is 1.13 (inactive) in assay [1], 1.56 in assay [1] (setting [8]) and 1.13 in assay [1] (measured here: PEO4 Z-AUC). In addition, the activity, negative = inhibition is 6.49% (inactive) in assay [2] (parasite line A) and 12.1% (inactive) in assay [2] (parasite line B). For the same molecule, the Potency result in assay [3], in assay [4], in assay [5] and in assay [6] was “inactive” each time.

Turning to `O=C1N(c2ccccc2)c2ccccc2C1(Cc1ccncc1)Cc1ccncc1`, the Z-AUC is -0.0273 (inactive) in assay [1], 0.843 in assay [1] (setting [8]) and 0.797 in assay [1] (measured here: PEO4 Z-AUC). The activity, negative = inhibition in assay [2] (parasite line A) was 1.98% (inactive); in assay [2] (parasite line B) it was -9.11% (inactive). Further, the Potency result in assay [3], in assay [5] and in assay [6] was “inactive” each time. In addition, in assay [4], the Potency was 8.91 µM (active).

As to `CC(COc1ccccc1)N(CCCl)Cc1ccccc1` (configuration not stated), the Z-AUC was 1.41 (inactive) in assay [1], 1.02 in assay [1] (setting [8]) and 1.15 in assay [1] (measured here: PEO4 Z-AUC). In addition, the activity, negative = inhibition is 7.32% (inactive) in assay [2] (parasite line A) and 2.35% (inactive) in assay [2] (parasite line B). Besides, the Potency result in assay [3] was “inactive”. In addition, the Potency in assay [4] is 12.6 µM (active).

For the molecule `CCCNCC(O)COc1ccccc1C(=O)CCc1ccccc1` (configuration not stated), the Z-AUC was 0.52 (inactive) in assay [1], 0.498 in assay [1] (setting [8]) and 0.0881 in assay [1] (measured here: PEO4 Z-AUC). Moreover, the Potency was 1 µM (active) in assay [2] (parasite line A); 0.355 µM (active) in assay [2] (parasite line B); 2 µM (active) in assay [3]; 0.251 µM (active) in assay [4]; 0.631 µM (active) in assay [5]; 0.316 µM (active) in assay [6].

For `CN(C)CCOC(c1ccccc1)c1ccccc1`, the values for the Z-AUC in assay [1], in assay [1] (setting [8]) and in assay [1] (measured here: PEO4 Z-AUC) were -0.454 (inactive), 0.718 and -0.44, respectively. Besides, the activity, negative = inhibition in assay [2] (parasite line A) was 13.6% (inactive); in assay [2] (parasite line B), 11.2% (inactive). The Potency entry in assay [3] is “inactive”. Further, the Potency in assay [4] is 11.2 µM (active).

As to `Cn1cnc2c1c(=O)[nH]c(=O)n2C`, the values for the Z-AUC in assay [1], in assay [1] (setting [8]) and in assay [1] (measured here: PEO4 Z-AUC) were -0.393 (inactive), -0.653 and -0.709, respectively. The activity, negative = inhibition in assay [2] (parasite line A) was 1.87% (inactive); in assay [2] (parasite line B), -0.248% (inactive). Further, the Potency result in assay [3], in assay [4], in assay [5] and in assay [6] was “inactive” each time.

As for `N[C@@H](Cc1c[nH]c2ccc(O)cc12)C(=O)O`, the figures for the Z-AUC in assay [1], in assay [1] (setting [8]) and in assay [1] (measured here: PEO4 Z-AUC) were -0.189 (inactive), -0.312 and -0.162, respectively. Further, the z-score in assay [7] (TFE3-RCC UOK109 viability, measured here: UOK109 Z-AUC) came to 0.236; in assay [7] (TFE3-RCC viability, measured here: UOK124 Z-AUC) it was 0.415; in assay [7] (TFE3-RCC viability, measured here: UOK145 Z-AUC), 0.556. Further, the activity, negative = inhibition in assay [2] (parasite line A) is 15.9% (inactive); in assay [2] (parasite line B), 15.8% (inactive). Further, the Potency result in assay [3], in assay [4], in assay [5] and in assay [6] was “inactive” in each case.
